Results: the OligoGym collection

These sequences were tested against C2orf57 (assay: pooled miR-30 sensor sort-seq; sequence = guide strand). Details: shRNA.
Further: reference of the scale not given here.

Question: Which sensor-assay potency score (higher = more potent) does the source give for TAAAGCTTCAGCTTCAGGGTGT here?
Answer: The sensor-assay potency score (higher = more potent) was 0.632.

Question: TTGTCTTTGTCTCCAGATGTTG was tested. Which sensor-assay potency score (higher = more potent) did it give?
Answer: The sensor-assay potency score (higher = more potent) was -1.39.

Question: With TGACATCTTGTCTTTACCCAGG as the sequence, how does the sensor-assay potency score (higher = more potent) read?
Answer: The sensor-assay potency score (higher = more potent) was -0.635.

Question: AAAACCACTAGACTCTGACTTG was tested. Which sensor-assay potency score (higher = more potent) did it give?
Answer: Its sensor-assay potency score (higher = more potent) is -0.273.

These sequences were tested against C2orf70 in the same assay as above. Details: shRNA.

Question: TAGAAATTCGTAAGCTCTGTGG was tested. Which sensor-assay potency score (higher = more potent) did it give?
Answer: The sensor-assay potency score (higher = more potent) was -0.326.

Question: With TTGGTGGAGAAGATGGTGGGGA as the sequence, how does the sensor-assay potency score (higher = more potent) read?
Answer: Its sensor-assay potency score (higher = more potent) is 0.218.

Question: How did the sensor-assay potency score (higher = more potent) turn out when TTGATAGTACTTCCGATGCTGC was run?
Answer: Its sensor-assay potency score (higher = more potent) is -0.858.

Question: Which sensor-assay potency score (higher = more potent) does the source give for TAGCAGTCTCTCTTTTTCCGCT here?
Answer: Its sensor-assay potency score (higher = more potent) is -0.538.

Question: How did the sensor-assay potency score (higher = more potent) turn out when TTCGTAAGCTCTGTGGAGCGAT was run?
Answer: Its sensor-assay potency score (higher = more potent) is -0.412.

Question: How did the sensor-assay potency score (higher = more potent) turn out when TAGGTCTTCAGGTTCTCGGGGG was run?
Answer: Its sensor-assay potency score (higher = more potent) is 0.319.

Question: TTGAACTCGGTCAGTAGGGTGC was tested. Which sensor-assay potency score (higher = more potent) did it give?
Answer: The sensor-assay potency score (higher = more potent) was -0.0549.

Question: With TACTTGAGGGTGGTGGTGCCGT as the sequence, how does the sensor-assay potency score (higher = more potent) read?
Answer: The sensor-assay potency score (higher = more potent) was -0.758.

Question: TAGTCTTAAAAGGTGCCACTTC was tested. Which sensor-assay potency score (higher = more potent) did it give?
Answer: The sensor-assay potency score (higher = more potent) was -0.307.

Question: With TGTCTTGATAGTACTTCCGATG as the sequence, how does the sensor-assay potency score (higher = more potent) read?
Answer: The sensor-assay potency score (higher = more potent) was -1.09.

Question: Which sensor-assay potency score (higher = more potent) does the source give for TTGTCTTGATAGTACTTCCGAT here?
Answer: The sensor-assay potency score (higher = more potent) was -0.575.

Question: With TAAAAGGTGCCACTTCTTCTTT as the sequence, how does the sensor-assay potency score (higher = more potent) read?
Answer: Its sensor-assay potency score (higher = more potent) is -0.951.

Each sequence was assayed against C2orf76 in the same assay as above. Details: shRNA.

Question: TTCGTCATCTTCCAAACTCAAC was tested. Which sensor-assay potency score (higher = more potent) did it give?
Answer: The sensor-assay potency score (higher = more potent) was -1.74.

Question: How did the sensor-assay potency score (higher = more potent) turn out when TATAATTTCTGAATGGTGGTGG was run?
Answer: The sensor-assay potency score (higher = more potent) was 1.01.

Question: TCTTCTTTCAGCAGGAGTCTTT was tested. Which sensor-assay potency score (higher = more potent) did it give?
Answer: Its sensor-assay potency score (higher = more potent) is -0.508.

Question: Which sensor-assay potency score (higher = more potent) does the source give for TTTGTCTTTGATTTATGTGCTT here?
Answer: The sensor-assay potency score (higher = more potent) was -0.117.

Question: For TAAAGGGATATCTTGCTTTAGA, which sensor-assay potency score (higher = more potent) is on record?
Answer: Its sensor-assay potency score (higher = more potent) is -0.915.

Question: TTGTCTTTGATTTATGTGCTTG was tested. Which sensor-assay potency score (higher = more potent) did it give?
Answer: Its sensor-assay potency score (higher = more potent) is -0.405.

Question: Which sensor-assay potency score (higher = more potent) does the source give for TATCTTGCTTTAGAAATACGAT here?
Answer: Its sensor-assay potency score (higher = more potent) is -1.11.

Question: Which sensor-assay potency score (higher = more potent) does the source give for TTTCAGAGTGCTGTCTTCTTTC here?
Answer: Its sensor-assay potency score (higher = more potent) is 0.204.

Question: How did the sensor-assay potency score (higher = more potent) turn out when TTTGTAGTTCTTATAATCTTCT was run?
Answer: Its sensor-assay potency score (higher = more potent) is -0.217.

Question: Which sensor-assay potency score (higher = more potent) does the source give for TGTAGTTCTTATAATCTTCTTC here?
Answer: The sensor-assay potency score (higher = more potent) was 0.298.

Question: For TTTCACTGGCGATTCCAGCTGC, which sensor-assay potency score (higher = more potent) is on record?
Answer: The sensor-assay potency score (higher = more potent) was 0.205.

The sequences below were run against C2orf79 in the same assay as above. Details: shRNA.

Question: For TTTAGGGTGGTCTCATCTGGGG, which sensor-assay potency score (higher = more potent) is on record?
Answer: Its sensor-assay potency score (higher = more potent) is -0.919.

Question: Which sensor-assay potency score (higher = more potent) does the source give for TTCGTAACACCAAGTATTGTAC here?
Answer: Its sensor-assay potency score (higher = more potent) is -0.56.

Question: How did the sensor-assay potency score (higher = more potent) turn out when TAACACCAAGTATTGTACCAGG was run?
Answer: The sensor-assay potency score (higher = more potent) was -0.742.

Question: For TAGATCCTTTCGTAACACCAAG, which sensor-assay potency score (higher = more potent) is on record?
Answer: The sensor-assay potency score (higher = more potent) was -1.46.

Question: Which sensor-assay potency score (higher = more potent) does the source give for TATTGTACCAGGACCTGCGGCT here?
Answer: Its sensor-assay potency score (higher = more potent) is -0.203.

Question: Which sensor-assay potency score (higher = more potent) does the source give for TTGTGATAGATCCTTTCGTAAC here?
Answer: The sensor-assay potency score (higher = more potent) was -1.71.

Question: With TTCTGTTGCAGGGTCTCGGCCA as the sequence, how does the sensor-assay potency score (higher = more potent) read?
Answer: The sensor-assay potency score (higher = more potent) was -0.447.

Question: With TCTTCTGTTGCAGGGTCTCGGC as the sequence, how does the sensor-assay potency score (higher = more potent) read?
Answer: The sensor-assay potency score (higher = more potent) was -1.21.

Question: With TTGCTCAAGCCACAGCATGTGG as the sequence, how does the sensor-assay potency score (higher = more potent) read?
Answer: Its sensor-assay potency score (higher = more potent) is -1.1.

Question: For TACAAGTGGCGATATTCTCTGG, which sensor-assay potency score (higher = more potent) is on record?
Answer: Its sensor-assay potency score (higher = more potent) is -0.432.

Question: Which sensor-assay potency score (higher = more potent) does the source give for TTAGGGTGGTCTCATCTGGGGC here?
Answer: The sensor-assay potency score (higher = more potent) was -1.64.

Question: How did the sensor-assay potency score (higher = more potent) turn out when TTTCGTAACACCAAGTATTGTA was run?
Answer: The sensor-assay potency score (higher = more potent) was 0.279.
